Reference: PMC4552634, “A New Set of Chemical Starting Points with Plasmodium falciparum Transmission-Blocking Potential for Antimalarial Drug Discovery” (PLoS ONE, 2015)
The whole screen tested about 13,000 compounds, of which about 3,200 (25%) showed an effect of 50% or more. The list shows a part of the results.

system: P. falciparum stage V gametocytes; set-up: BacTiter-Glo ATP luminescence viability of purified stage V gametocytes in 384-well plates, per cent inhibition versus DMSO; details: 48 h, 5 µM; inhibitor

Row | Structure (SMILES) | % Inhibition [%]
1 | CCCC1N=C(N)N=C(N)N1c1ccc(CC)cc1 (stereo not shown) [TCMDC-131300] | -2.095
2 | O=C(N[C@@H](Cc1ccccc1)C(=O)NC1CCCCC1)c1ccc(O)c(-c2cccc(C(F)(F)F)c2)c1 [TCMDC-140809] | 50.49
3 | O=C(Nc1ccccc1)Nc1cccc(-c2nn3c(OCCN4CCCC4)cccc3c2-c2ccncc2)c1 [TCMDC-135539] | 44.29
4 | COc1cccc(C(=O)Nc2ccc(-c3nc4ccccc4[nH]3)cc2)c1 [TCMDC-124429] | 5.991
5 | O=C(N[C@H]1CCN(Cc2ccc(OCCN3CCCC3)c3ccccc23)C1)c1ccc(Cl)c(Cl)c1 [TCMDC-140268] | 76.23
6 | COc1c(C)cc(I)cc1CNCCCNc1cc(=O)c2ccccc2[nH]1 [TCMDC-140056] | -89.66
7 | COc1ccc(S(=O)(=O)Nc2cc(Br)cc3c2OCCC3)cc1N1CCN(C(=O)C(Cl)(Cl)Cl)CC1 [TCMDC-139661] | -19.32
8 | c1cc(CNCC2CCCO2)cc(-c2csc(-c3nc4ccccc4[nH]3)c2)c1 (stereo not drawn) [TCMDC-133108] | -15.46
9 | COc1ccc2nccc([C@@H](O)CN3CCC(NC(=O)C(c4ccsc4)N4CCN(c5ccccc5OC)CC4)CC3)c2c1 (stereo partly shown) [TCMDC-140994] | -19.96
10 | CC1CCN(C(=O)[C@H](Cc2c[nH]c3ccccc23)NS(=O)(=O)c2ccc(Cl)cc2)CC1 [TCMDC-125035] | 69.39
11 | CCCCCCCC1CC(CC(=O)Nc2ccnc3ccc(OC)cc23)CN1 (stereo not shown) [TCMDC-139305] | 20.34
12 | O=C(NCCc1ccccc1)N(Cc1ccccc1-c1cccc(CNC2CCCC2)c1)C1CCN(Cc2ccccc2)CC1 [TCMDC-140612] | 64.34
13 | CC(C)(CN)c1nc(-c2ccc(Cl)c(O)c2)c(-c2ccncc2)[nH]1 [TCMDC-140369] | -60.83
14 | COc1ccc(CN2CCN(CCOC(c3ccc(F)cc3)c3ccc(F)cc3)CC2)c(O)c1 [TCMDC-135694] | 24.37
15 | Cc1c(-c2ccc(C(=O)NC3CC(C)(C)NC(C)(C)C3)cc2)[nH]c2cc(Cl)c(Cl)cc12 [TCMDC-140975] | 52.66
16 | COc1c(C=NNc2nc(Nc3ccccc3)nc(Nc3ccccc3)n2)ccc(Br)c1O [TCMDC-125800] | 79.97
17 | C[C@H](Cc1ccc(OCCCCCCOc2ccccc2)cc1)NC[C@H](O)c1cccc(Cl)c1 [TCMDC-131552] | 11.17
18 | CC(C)(C)c1ccc(CN2CCC(CNC(=O)c3cc(-c4ccccc4F)cs3)C2)cc1 (stereo not shown) [TCMDC-134443] | 104.8
19 | CCCC(=O)Nc1ccc(OCCCN(Cc2ccccc2F)c2ccc(C#N)c(C(F)(F)F)c2)cc1 [TCMDC-135449] | 24.41
20 | COc1ccc(Br)cc1/C=C/C(=O)Nc1cccc(C2CCN(C)CC2)c1 [TCMDC-133709] | 17.69

Row | Structure (SMILES) | % Inhibition [%]
21 | O=C(COc1ccc(F)cc1)NC1CCN(c2ccnc3cc(Cl)ccc23)C1 (stereo not drawn) [TCMDC-133397] | -4.375
22 | CC(Oc1cc(-n2cnc3ccc(NC(=O)CCN4CCCCC4)cc32)sc1C(N)=O)c1ccccc1Cl (stereo not shown) [TCMDC-135370] | 69.65
23 | CCOc1ccc2nc3cc([N+](=O)[O-])ccc3c(N)c2c1 [TCMDC-125852] | 122.1
24 | CN(C)S(=O)(=O)c1ccc(N2C(=O)C3C(C2=O)C2(c4ccccc4)C(=O)C3(c3ccccc3)C(c3ccccc3)=C2c2ccccc2)cc1 (stereo not shown) [TCMDC-132095] | -66.42
25 | COc1cccc(C(=O)Nc2nc3c(s2)CCN(Cc2ccccc2N2CCNCC2)CC3)c1.O=C(O)C(F)(F)F [TCMDC-134190] | 63.98
26 | Cc1cccc(OCC2CCN(c3ncc(C(=O)NC4CC4)cc3Cl)CC2)c1 [TCMDC-134058] | 0.6256
27 | Cc1cc(Nc2ccnc(-c3ccc(Cl)cc3)n2)ccn1 [TCMDC-141398] | -5.017
28 | COc1cccc(C(=O)Nc2ccc(S(=O)(=O)c3cc4c(cc3OC)CCN(C)CC4)cc2)c1 [TCMDC-133790] | 79.19
29 | CCc1ccccc1N1CCN(CCCC(=O)c2ccc(NC(=O)c3cc(Cl)cc(Cl)c3)cc2)CC1 [TCMDC-138229] | -19.19
30 | COc1ccc2nccc(N3CCC(CCNCc4cc5c(cn4)OCCO5)CC3)c2n1 [TCMDC-133538] | 80.45
31 | Cn1nccc1C(=O)NCCNCc1ccc(-c2ccc(-c3nc4cc(F)ccc4[nH]3)cc2)cc1.O=C(O)C(F)(F)F [TCMDC-133012] | -30.72
32 | O=[N+]([O-])c1cccc(C=NNc2nc(Nc3ccccc3)nc(Nc3ccccc3)n2)c1 [TCMDC-125797] | 40.05
33 | CC1(C)C2C=C(CN3CCC(NC(=O)Nc4ccc(Cl)c(Cl)c4)CC3)C1CC2 (stereo not drawn) [TCMDC-135871] | 38.53
34 | C#CCOc1ccc2ccccc2c1CNCCCCCCNCc1c(OCC#C)ccc2ccccc12 [TCMDC-137838] | 115.4
35 | Cc1ccc(NC(=O)c2cccc(CN3CCCN(Cc4cccc(O)c4)CC3)c2)cc1 [TCMDC-135961] | 28.04
36 | Cc1cc(Nc2cccc(C(F)(F)F)c2)nc2ccc(NC(=O)c3ccc(=O)[nH]c3)cc12 [TCMDC-125286] | -51.61
37 | CN1CCCN(Cc2cccc(-c3ccc(NC(=O)c4cccc(Cl)c4)cc3)c2)CC1 [TCMDC-132664] | 44.2
38 | N#Cc1ccc(NC(=NC2Cc3ccccc3C2)Nc2cccc(Cl)c2Cl)c(O)c1 [TCMDC-140223] | -11.72
39 | Cc1ccc(-c2ccc3c(c2)C=C(C(=O)NC2CCN(CCNC(=O)c4cccs4)CC2)CCC3)cc1 [TCMDC-141949] | -0.2388
40 | COc1ccc2nccc([C@@H](O)CN3CCC(NC(=O)/C=C/c4cccc(-c5ccccc5)c4)CC3)c2c1 [TCMDC-141043] | -22.17
